Hit rate of the full screen: of about 310,000 compounds, about 14,000 (4.5%) showed an effect of 50% or more. The effect is printed as a negative number. The list comes from a sample in which strong results are over-represented; it also holds similar structures and randomly drawn compounds.
Each compound was assayed against human ether-à-go-go-related gene (hERG) potassium channel (human, UniProt Q12809) (assay: primary screen, population patch clamp on CHO cells stably expressing hERG; higher = less effect of the substance).
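Also: peak tail current of the secondary pulse compared with the same well before compound.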

Chain of human ether-à-go-go-related gene (hERG) potassium channel (Q12809 whole entry, looked up): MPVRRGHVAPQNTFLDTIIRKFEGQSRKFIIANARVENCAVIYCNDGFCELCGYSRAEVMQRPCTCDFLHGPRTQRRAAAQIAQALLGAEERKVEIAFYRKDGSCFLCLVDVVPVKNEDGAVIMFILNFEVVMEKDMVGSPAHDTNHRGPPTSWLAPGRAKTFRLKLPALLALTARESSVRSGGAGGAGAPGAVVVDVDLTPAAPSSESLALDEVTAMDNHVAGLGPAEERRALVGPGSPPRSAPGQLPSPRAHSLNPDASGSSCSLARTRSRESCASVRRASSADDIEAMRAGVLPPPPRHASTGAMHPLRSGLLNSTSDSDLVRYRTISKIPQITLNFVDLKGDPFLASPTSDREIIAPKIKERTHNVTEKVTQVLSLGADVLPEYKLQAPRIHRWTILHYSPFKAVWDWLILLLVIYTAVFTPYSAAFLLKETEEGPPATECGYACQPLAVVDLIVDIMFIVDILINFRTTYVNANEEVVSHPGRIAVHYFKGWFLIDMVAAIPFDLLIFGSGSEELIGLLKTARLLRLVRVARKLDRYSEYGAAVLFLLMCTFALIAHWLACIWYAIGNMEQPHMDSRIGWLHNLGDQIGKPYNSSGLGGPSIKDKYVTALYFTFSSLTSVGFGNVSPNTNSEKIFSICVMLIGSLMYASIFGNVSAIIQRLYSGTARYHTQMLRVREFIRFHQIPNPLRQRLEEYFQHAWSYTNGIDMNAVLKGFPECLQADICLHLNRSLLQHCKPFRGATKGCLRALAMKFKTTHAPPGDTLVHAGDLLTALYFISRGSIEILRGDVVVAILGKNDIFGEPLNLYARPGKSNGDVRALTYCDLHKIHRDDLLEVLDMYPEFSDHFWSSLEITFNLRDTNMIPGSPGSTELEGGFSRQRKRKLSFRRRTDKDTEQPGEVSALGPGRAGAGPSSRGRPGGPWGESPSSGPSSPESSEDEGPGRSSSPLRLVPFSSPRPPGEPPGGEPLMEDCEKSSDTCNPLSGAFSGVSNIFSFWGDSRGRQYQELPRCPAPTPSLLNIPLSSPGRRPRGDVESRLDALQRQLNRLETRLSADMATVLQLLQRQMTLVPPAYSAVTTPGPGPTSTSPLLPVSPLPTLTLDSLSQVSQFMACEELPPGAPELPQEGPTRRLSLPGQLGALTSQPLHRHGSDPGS

Row | SMILES | hERG current change (%, negative = inhibition) at 10uM
1 | O=C(CSc1nnc2ccc(-c3cccnc3)nn12)Nc1ccccc1F | -39.2%
2 | Cc1nnc2n1-c1ccc(Br)cc1C(c1ccccc1Cl)=NC2 | -21.1%
3 | CN(Cc1ccccc1)C(=O)C1CCCN(c2ncnc3c2nc2n3CCCCC2)C1 (stereo not shown) | -66%
4 | O=C(CCc1nnc(-c2ccsc2)o1)NCc1ccccc1OC(F)(F)F | 3.76%
5 | COc1ccc(CNC(=O)C(c2ccc(C)o2)N(C(=O)c2csnn2)c2ccc(C(C)C)cc2)cc1 (stereo not shown) | -42.9%
6 | CN(CC(=O)O/N=C(\N)c1cccc([N+](=O)[O-])c1)S(=O)(=O)c1ccccc1 | -24.4%
7 | CCCc1ncc(CN2CCCC(C(=O)Nc3ccc(-c4cccc(OC)c4)cc3)C2)cn1 (stereo not shown) | -39.7%
8 | Nc1c(C(=O)Nc2ccc(Cl)c(C(=O)O)c2)sc2nc3c(cc12)CCCC3 | -3.17%
9 | COC(=O)c1cc(S(=O)(=O)N2CCN(c3ccc(F)cc3)CC2)c[nH]1 | 16.9%
10 | Cc1oc(-c2ccccc2F)nc1CN1CCC(C(=O)NCc2cccs2)CC1 | -63.7%
11 | CCC(C)NC(=O)CN(C1CCCCC1)S(C)(=O)=O (stereo not shown) | 9.11%
12 | CCOC(=O)C1=C(C)OC(N)=C(C#N)C1c1cc2ccccc2nc1N1CCCCC1 (stereo not shown) | 6.3%
13 | Cc1ccc(NC(=O)NCC2CCN(Cc3cccc(Cl)c3)CC2)cc1Cl | -19.7%
14 | O=C1CC[C@@H](CN(Cc2ccccn2)Cc2nc(Cc3cccc(C(F)(F)F)c3)no2)N1 | -48.4%
15 | CC(=O)OCN(C#N)c1nc(N(C)C)nc(N(C)C)n1 | 5.8%
16 | O=C(CCCNC(=O)c1ccc(Cl)cc1)Nc1cccc(S(=O)(=O)N2CCCCC2)c1 | -20.2%
17 | N/C(=N/OCC(=O)Nc1cccc2ccccc12)c1nonc1N | -14%
18 | O=C(OCc1nnc(-c2ccccc2)o1)c1cc2ccccc2cc1O | 8.95%
19 | O=C(CSc1nnc2ccc(-c3cccnc3)nn12)Nc1ccccc1 | -50.6%
20 | C/C=C(\C)CN1CCC(n2nccc2NC(=O)CCCc2ccccc2)CC1 | -62.9%
21 | C=CCn1c(COc2cccc(C)c2)nnc1SCn1nnc2ccccc2c1=O | -5.37%
22 | CCc1ccc(N(CC(=O)NCc2cccnc2)S(=O)(=O)c2ccccc2)cc1 | -27%

Row | SMILES | hERG current change (%, negative = inhibition) at 10uM
23 | Cc1ccc(S(=O)(=O)N(CC(=O)Nc2ccc(C(N)=O)cc2)C(=O)N2CCN(C)CC2)cc1 | -0.0686%
24 | O=C(Nc1ccccc1)c1ccc(NCCN2C(=O)CCC2=O)c([N+](=O)[O-])c1 | 10.9%
25 | Cc1ccsc1C(=O)N1CCCC(N(C)Cc2ccccc2)C1 (stereo not shown) | -13.9%
26 | O=C(Nc1ccc(F)c(Cl)c1)C1CCCN(C2=NS(=O)(=O)c3ccccc32)C1 (stereo not shown) | -63%
27 | COC(=O)c1c(NC(=O)c2ccccc2F)sc2c1C(C(=O)OC)CC2 (stereo not shown) | 9.38%
28 | Cc1ccsc1C(=O)N1CCCC(CCC(=O)NCc2ccccc2F)C1 (stereo not shown) | -7.46%
29 | CC1(CC(=O)N/N=C/c2ccc(OCc3ccc(Cl)cc3Cl)cc2)OCCCO1 | 5.38%
30 | Cl.c1ccc(Nc2nc(N3CCOCC3)c3ccccc3n2)cc1 | -14.2%
31 | COc1cc(SC)ccc1C(=O)Nc1cccc(S(=O)(=O)NC2=NCCCCC2)c1 | 4.08%
32 | O=C(Nc1nc2c(F)cccc2s1)C1CC1 | -8.38%
33 | Cc1cc(=O)oc2cc(OCC(O)CN3CCc4ccccc4C3)ccc12 (stereo not shown) | -31.7%
34 | O=C(Nc1cccc(S(=O)(=O)Nc2ccc(Cl)cc2)c1)c1ccc(Cl)nc1 | 19.8%
35 | CC(=O)Oc1ccc(C(=O)Nc2cccc3c2CCCC3)cc1 | 10.4%
36 | CCNC(=O)/C=C/c1ccccc1[N+](=O)[O-] | 8.82%
37 | COc1cccc(NC(=O)Nc2ccccc2C(N)=O)c1 | 1.99%
38 | CCCc1nc2ccccc2[nH]1 | 24.6%
39 | COc1ccc(S(=O)(=O)N2CCCCC2)cc1NC(=O)CSc1ncnc2ccccc12 | -51.2%
40 | COc1ccc2c(c1)-c1c(ssc1=S)C(C)(C)N2S(=O)(=O)c1ccc(C)cc1 | 2.55%
41 | CSc1ccc(C(=O)C2CCCN(C(=O)c3ccc(C)nc3)C2)cc1 (stereo not shown) | -22.4%
42 | CCN(CC)CC(=O)Nc1ccc(C)cc1C(=O)c1ccccc1 | -19.5%
43 | COc1ccc(C(=O)N2CCCC2(C#N)c2ccccc2)cc1[N+](=O)[O-] (stereo not shown) | -41%
44 | C=CCn1c(=O)c(C=Nc2cccc([N+](=O)[O-])c2)c(O)n(CCCC)c1=O | -55%

Row | SMILES | hERG current change (%, negative = inhibition) at 10uM
45 | Cl.OC(COCc1ccccc1)CN1CCN(c2ccccc2F)CC1 (stereo not shown) | -45.9%
46 | OCCC1CN(Cc2cnc(-c3ccccc3)s2)CCN1Cc1ccccc1 (stereo not shown) | -57.5%
47 | CCOC(=O)N1CCC(NC(=O)COc2cc(=O)n(C)c3ccccc23)CC1 | 6.6%
48 | CC1=CC=CC2=NC(=O)CC(C)(C(=O)N(CC(=O)NC3CCCC3)c3ccc(F)cc3)N12 (stereo not shown) | 11.1%
49 | Cc1cc(NC(=O)CSc2nc3c(sc4ccccc43)c(=O)n2CCc2ccccc2)n[nH]1 | -19.6%
50 | O=C(CN1CCCCC1)NNc1nc(-c2ccccc2)c2cc(Br)ccc2n1 | -55.4%
51 | CN(C)CCCN(C(=O)c1ccc(S(=O)(=O)N(C)C2CCCCC2)cc1)c1nc2ccc(F)cc2s1.Cl | -71.9%
52 | CCOc1ccc(CN2CCCC(CO)(Cc3ccccc3F)C2)cc1 (stereo not shown) | -64.8%
53 | Cc1ccc(N(CC(=O)NC2CCCCC2)C(=O)c2ccc(C)s2)cc1 | -11.2%
54 | CC(NC(=O)c1cccc(S(=O)(=O)N2CCN(Cc3ccccc3)CC2)c1)c1ccc(Br)cc1 (stereo not shown) | -17.6%
55 | CCOC(=O)CN1CC23C=CC(O2)C(C(=O)NCCc2ccccc2)C3C1=O (stereo not shown) | 6.73%
56 | CCOc1cc2c(cc1OCC)-n1cccc1C(c1cccc(F)c1)NC2.Cl (stereo not shown) | -14.8%
57 | Cc1ccc(CN2C(=O)S/C(=C\c3ccccc3OCC(=O)O)C2=O)cc1 | 1.61%
58 | O=C(NCCCN1CCC(Cc2ccccc2)CC1)C1CCC(=O)N1C1CCCC1 (stereo not shown) | 6.52%
59 | Nc1nnc(SCC(=O)Nc2ccc(Cl)c(C(=O)O)c2)s1 | 19.8%
60 | c1csc(-c2nnc(N3CCOCC3)c3ccccc23)c1 | -32.1%
61 | CC(=O)NN1C(=O)/C(=C2/Sc3ccc(Cl)cc3N2C)SC1=S | 10.6%
62 | COc1ccc(C(C(N)=O)c2ncc(C(F)(F)F)cc2Cl)cc1 (stereo not shown) | 4.78%
63 | Cn1cnnc1Sc1ccc(C(=O)NCCC23CC4CC(CC(C4)C2)C3)cc1[N+](=O)[O-] | 12.9%
64 | Cc1cccc(NC(=O)COc2ccccc2C)n1 | 7.83%
65 | O=S1(=O)[C@H]2C[C@@H]3C=C[C@@]2(CN1Cc1ccc(F)cc1)O3 | -25.2%
66 | CCCNc1c(NS(=O)(=O)c2cccc(C#N)c2)c(=O)oc2ccccc12 | -58.7%

Row | SMILES | hERG current change (%, negative = inhibition) at 10uM
67 | COc1ccc(OC(C)C(=O)N2CCC(C)CC2)cc1 (stereo not shown) | -5.47%
68 | CCN1CCc2c(C#N)c(N3CCCCC3)nc(NCc3ccccc3)c2C1 | -39.8%
69 | CCc1ccccc1N(C(C)=O)c1nc(CCl)cs1 | 6.77%
70 | Cc1cccc(OCC(O)CN2CCc3ccccc3C2)c1.Cl (stereo not shown) | -38%
71 | Cc1ccc(-c2cc(C(=O)O)c3cc(Br)ccc3n2)s1 | 16.7%
72 | O=C(O)C(=O)O.O=C(c1ccccc1)c1ccc(OCC(O)CNCc2ccc(Cl)cc2)cc1 (stereo not shown) | -66.6%
73 | O=CN1CCN(C(=O)c2cccc([N+](=O)[O-])c2)CC1 | -4.11%
74 | COc1ccc(C(=O)NCCCn2ccnc2)cc1.Cl | -5.63%
75 | COc1ccc(C2CC(c3ccccc3)=NN2C(=O)CCC(=O)O)cc1 (stereo not shown) | 8.77%
76 | CCCN1Cc2cccc(C(=O)N3CCN(c4ccccc4)CC3)c2C1=O | 6.02%
77 | CCOC(=O)C1(Cc2cccc(OC)c2)CCN(C/C=C/c2ccccc2)CC1 | -75.9%
78 | CCN(CC(=O)Nc1c(F)cccc1F)C(=O)c1csc2c1CCCC2 | 7.01%
79 | O=[N+]([O-])c1ccc(/C=N/Nc2nc(N3CCCC3)nc(N3CCCC3)n2)o1 | 1.41%
80 | COc1ccc(CNC(=O)CN(Cc2ccc(Cl)cc2)C(=O)c2csnn2)cc1 | -71.7%
81 | COc1ccccc1NS(=O)(=O)c1cccc(C(=O)N/N=C/c2ccc(N3CCOCC3)cc2)c1 | -8.32%
82 | Cc1ccc2cc(CNC(C)(C)C)c(=O)[nH]c2c1 | -19%
83 | C/C(=N\NC(=O)C1(C)CC1(Br)Br)c1ccc(NC(=O)c2ccc(C)o2)cc1 (stereo not shown) | -8.92%
84 | CN1CCN(S(=O)(=O)c2cccc(C(=O)N(Cc3nnc(-c4ccc(Cl)cc4)o3)C3CC3)c2)CC1 | -49.3%
85 | Cc1cc(C)nc(N(C#N)CC(=O)N2CCC(C(N)=O)CC2)n1 | 20.1%

Source: paper PMC4336329 (PLoS ONE, 2015)
